Screening results deposited in PubChem BioAssay by several laboratories.
AI-2 QS mod: Vibrio harveyi AI-2 quorum sensing modulation; Vibrio harveyi JMH597 AI-2 luminescence/OD600 ratio, 9 h; hits give low values; strain lacks LuxN and CqsS sensors; 0 = neutral-control median; activity change, % at 7.5 µM; hit rate 0.4% among 300,000; AID 2094; in the data active = activity change below about -75%, passing the limit was not always enough; inconclusive = no clear call, values can overlap the other calls;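 also: luminescence divided by OD600 gain over 9 h not by final OD600 alone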
ALR inh: blocks human ALR sulfhydryl oxidase activity | P55789 | purified ALR, DTT oxidation, H2O2 HRP-luminol luminescence | inhibition, % (concentration not given with the values) | hit rate 3.8% among 290,000 | AID 485317;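 active = mean replicate inhibition above about 79%, with every replicate also reaching it, limit read from the data; inconclusive = only one of the two criteria met; inactive = mean below limit and not every replicate reaching it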
CHT inh: human CHT choline transport inhibition; CHT-expressing cells, membrane potential dye, choline response; hits give low values; Q9GZV3; hit rate 0.86% among 310,000; B-score at 10 µM;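 active = B-score over 3 SD under the library average, and starting fluorescence ratio not unusually high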;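 also: choline stimulus applied at its EC90 after an EC20 pre-addition; B-score computed on integrated fluorescence ratio after choline addition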
CHT allo act: allosteric activators of human choline transporter CHT. Q9GZV3. CHT-expressing cells, membrane potential dye, choline EC20; hits give high values; LV-AA mutant CHT in HEK293 cells. B-score at 10 µM. hit rate 0.49% among 310,000;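 active = initial fluorescence not abnormally high and integrated response B-score, plate-corrected, over 3 SD above library mean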
PREPL inhibitor: human PREPL enzyme inhibition; Q4J6C6; recombinant PREPL, fluorescence polarization activity-based probe; inhibition, % at 5.96 µM; hit rate 0.68% among 320,000; AID 2751; in the data active = inhibition above about 43%;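 also: 0% = enzyme with DMSO and 100% = wells lacking enzyme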
* marks the source's active call; other numbers are inactive results; i = inactive; ? = inconclusive; · = no result shown. Shown are actives, neighbours in structure and some others; about 5% of the full set was active somewhere.

SMILES	AI-2 QS mod	ALR inh	CHT inh	CHT allo act	PREPL inhibitor
CC(=O)Nc1ccc(S(=O)(=O)Nc2ccc(N3CCOCC3)cc2)cc1	4	82*	i	i	9
O=C(N/N=C/c1ccco1)c1ccc(NC(=O)c2ccc(Cl)cc2)cc1	-5	·	i	i	18
CCOC(=O)c1ccccc1NC(=O)COC(=O)C(CC(C)C)NC(N)=O (stereo not given)	-1	·	i	i	8
O=C(NCc1n[nH]c(=S)n1-c1ccc(Cl)c(Cl)c1)c1ccco1	17	85*	i	i	0
Nc1cc(C(F)(F)F)ccc1C(=O)O	8	97*	i	i	-2
COc1cc(/C=N/N=C2/NC(=O)C(c3ccccc3)S2)ccc1O (stereo not given)	31	99*	i	i	0
CCn1c(N)c(C(=O)NCc2ccc3c(c2)OCO3)sc1=S	13	99*	i	i	4
CCOC(=O)C1(C)NC(c2ccc(O)cc2)C2C(=O)N(c3ccccc3)C(=O)C21 (stereo not given)	29	-5	i	i	-3
CCn1ncc(/C=N\NC(=O)COc2ccccc2)c1C	12	96*	i	i	-2
COc1ccc(OC)c(S(=O)(=O)Nc2ccccc2O)c1	4	99*	i	i	9
Cc1cccc(C)c1NC(=O)CNC(=O)C(Cc1ccccc1)NC(=O)c1ccccc1 (stereo not given)	9	-3	i	i	-10
COc1ccc(CN2CCNC(=O)C2CC(=O)NCC(C)(C)N2CCOCC2)cc1C (stereo not given)	2	2	i	i	8
CC(=O)Nc1ccc(SCC(=O)c2cc(C)n(C)c2C)cc1	5	99*	i	i	25
CCOC(=O)Cc1csc(Nc2c(C)n(C)n(-c3ccccc3)c2=O)n1	2	25	i	i	-1
CC1(C)OC(=O)C(=CNCCc2ccc(O)cc2)C(=O)O1	7	88*	i	i	3
O=C(Cn1ccc(NC(=O)OCc2ccccc2)nc1=O)NCCCN1CCCC1=O	·	1	·	·	9
C/C(CC(=O)Nc1ccc(N(C)C)cc1)=N\NC(=O)c1ccccn1	9	96*	i	i	7
Clc1ccc(-c2nnc(-c3ccccc3)c(N3CCSCC3)n2)cc1	12	47	i	i	19
Nc1ccc(S(=O)(=O)NC2(C(F)(F)F)NC(=O)N(c3ccc(F)cc3)C2=O)cc1 (stereo not given)	9	-2	i	i	1
CCOC(=O)Cc1csc(NC(=O)CSc2nnc(-c3ccncc3)n2Cc2ccco2)n1	9	97*	i	i	-20
CN(C(=O)c1cc2c(s1)-c1ccccc1S(=O)(=O)C2)c1ccccc1	26	·	i	i	-4
CCN1CCN(C(=O)c2cc3c(-c4ccc(Cl)cc4)nn(C)c3s2)CC1	-6	98*	i	i	-13
Cc1nn(-c2ccc([N+](=O)[O-])cc2)c2c1C(c1cccc(Br)c1)N1C(=N2)C(=O)Nc2ccccc21 (stereo not given)	10	1	-6.6*	i	-12
CC1(C)C(=O)OC(c2cc(Br)ccc2O)C(C)(C)C1=O (stereo not given)	-1	98*	i	i	-9
COCc1cc(C)nc(SCC[N+](C)(C)CC(=O)c2ccc(Br)cc2)c1C#N	6	-40	i	i	-5
SMILES	AI-2 QS mod	ALR inh	CHT inh	CHT allo act	PREPL inhibitor
O=C(NCCCN1CCCC1)c1cccc(N2CCCC2=O)c1	17	1	i	i	10
CC(C)CN(CCCNC(=O)CN1C(=O)COc2ccc(S(=O)(=O)N3CCOCC3)cc21)CC(C)C	12	-4	i	i	5
O=C(CSc1nc2ccc([N+](=O)[O-])cc2s1)NCC1CCCO1 (stereo not given)	22	·	i	i	6
Cc1nc2ccccn2c1C(=O)NNC(=S)Nc1ccc(Cl)cc1	10	87*	i	i	14
CCc1cc(-c2n[nH]c(=S)n2Cc2ccccc2)cs1	-19	92*	i	i	5
COC(=O)c1c(SCc2cccc3ccccc23)nc(=O)[nH]c1C	17	99*	i	i	-11
O=C(CSc1cccc[n+]1[O-])Nc1cc(Cl)ccc1[N+](=O)[O-]	·	-6	·	·	12
COc1cccc(CNC(=O)COC(=O)c2nn(C)c(=O)c3ccccc23)c1	·	-27	·	·	-1
O=C(Nc1nnc(SCC(=O)N2CCOCC2)s1)c1ccccc1	12	·	i	i	-3
S=c1[nH]nc(-c2ccc(Cl)cc2Cl)n1-c1ccccc1	-18	49	i	i	7
Cc1cc(NC(=O)C(Cl)c2ccccc2)no1 (stereo not given)	-86*	15	i	i	2
CCCc1cc(NCc2ccccn2)n2c(nc3ccccc32)c1C#N	18	-5	i	i	17
Cc1nc2c(Cl)cc(Cl)cc2[nH]1	2	0	i	i	2
CCn1c(CNc2ccc(Cl)cc2)nnc1SCCN1CCCCC1	21	98*	i	i	10
CCOC(=O)c1c(NC(=O)Cc2ccccc2)sc2c1CCN(C)C2	-4	0	i	i	-24
CCN(CC)CCn1c(NCc2ccc(OC)cc2)nc2ccccc21	17	41	i	i	13
COc1cccc(NC(=O)CSc2nccn2-c2cccc(OC)c2)c1	1	98*	i	i	21
CCC(C(=O)NCc1ccco1)n1nc(C)n2c(cc3occc32)c1=O (stereo not given)	17	1	i	i	2
O=C(CSS(=O)(=O)O)N1CCN(C(=O)c2ccoc2)CC1	7	98*	i	i	6
CC(C)CCNC(=O)C1CC2Cn3c(nc4cc(Cl)c(Cl)cc43)C2N1C (stereo not given)	-11	-6	i	i	10
CCCOc1ccc(Cl)cc1CNc1ccccc1	-1	98*	i	i	5
Nc1ccc(-c2nc3c(Cl)cc(N)cc3[nH]2)cc1	11	99*	i	i	1
CCOC(=O)c1cc([N+](=O)[O-])c([N+](=O)[O-])cc1NC(C)=O	11	-9	-5.9*	i	2
COc1ccc(CCNC(=O)c2cc(COc3c(C)cccc3C)on2)c(OC)c1	0	-2	i	i	10
COc1ccc(OC)c(CCNC(=O)c2cccc(NC(=O)C3=C(C)OCCS3)c2)c1	4	-8	i	i	-4
O=C(c1ccco1)N1CCCC(Nc2ccc3c(c2)OCCO3)C1 (stereo not given)	1	99*	i	i	1
Cc1ccc(CSc2ccc(S(=O)(=O)N3CCCC3)cn2)cc1	·	-4	·	·	16
CCOC(=O)c1c(NC(=O)/C=C/C(=O)O)sc(C)c1-c1ccc(C(C)(C)C)cc1	13	97*	i	i	0
CCSc1nc2cc(OC)c(OC)cc2c(=O)n1CCc1ccccc1	12	-19	i	i	13
NC(=S)NNC(=O)Nc1ccc(Cl)c(Cl)c1	25	94*	i	i	4
